Measured values as given in the supplement of paper PMC11417369.
Whole data set: some 25,000 sequences, median “ln(normalized median fluorescence intensity)” near 9.3, cut for the highest 2% near 10. Only a selection was taken, and the highest values are over-represented in it overall.

Test system: PF3D7_0420300 AP2 domain 1 (GST-tagged)
Test: gcPBM binding intensity (ln(normalized median fluorescence intensity)); higher = stronger DNA binding
In short: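 Each value is the highest Masliner-normalised natural-log median intensity across replicate spots of either orientation of a probe. The probes were primer-extended double-stranded 36-bp intergenic genomic sequences on an Agilent 4 × 180k array, alongside negative controls, exposed for 1 h to GST-tagged P. falciparum DNA-binding domains expressed in E. coli. Bound protein was picked up with Alexa488 anti-GST antibody and scanned at 488 nm.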

Sequence | gcPBM binding intensity (ln)
CAAGCACAGAAACACACACACACACCGACACAGACA [CACACA_site4359] | 10.2
TACAAACACCCATATACACACAAAAAAAAAATAAAA [CACACA_site5421] | 9.55
TATTTATTTTTTTTTGTGCACTTAATATAATCTTAC | 9.24
AGCAAATACAAACACACACACACATATACATATATA [CACACA_site3497] | 10.2
ATATTAAAAATATATACACACATATATATAAATATA [CACACA_site2257] | 9.37
ATATATTATATAAAAAGTACTAAAATAGTAAGATGT [XGTACX_site7493] | 9.65
CCATAAAAAGGATACACACACACACGCACATATATA [CACACA_site6550] | 10.2
ATAAAAAAAAGACACACACACATATATATATATATA [CACACA_site3073] | 9.67
GAAGGAAATAATAGTAGTACAAATGGTAAGAAATAT [XGTACX_site5845] | 9.7
ATTAAACCGTGGGAGCACACACACACACACACACAT [TGCATGCA_negctrl_site72] | 10.8
AATACAGACAGACACACACACAAAATAAAATACAAA [CACACA_site245] | 10.1
CAAATACAGAAACACACACACATATACATATATATA [CACACA_site3498] | 9.97
AAAAAAAGTTATATTACACACTTTATTCGTTAACTT [CACACA_site3013] | 9.47
TAAACACCCATACATACACACATACATACACCCATA [CACACA_site5125] | 9.58
AAAAAAAATACATACACACACACACCCACATATATA [CACACA_site3561] | 10.1
TAATAATAGAAACACACACACATAGACATATATATA [CACACA_site1307] | 10.1
GGACATTTTTATAAGGTGCACGGTTTTGATATTACT [GTGCAC_site9892] | 9.46
TCAAATAATTTGTTGACACACACACCCACATACATA [CACACA_site8717] | 9.85
AAAATACACGCATACACACACACACCGACACATATA [CACACA_site4523] | 10.2
TATAGTTCTTCTATTTGTACATATATTATTATTTAA [XGTACX_site895] | 9.26
AATATATAAATATATACACACAAAAACATATATATA [CACACA_site1318] | 9.8
AAAAAAAAAAGACACACACACAATAGTATATAAATC [CACACA_site6579] | 10.2
ACAAAATAAAGACACACACACAAACACAAAAAAATA [CACACA_site7568] | 10.2
TAACCATACATACATACACACACACCCACATATATA [CACACA_site8951] | 10.1

Sequence | gcPBM binding intensity (ln)
AAAATACATAAACACACACACACACCGATATATATA [CACACA_site9186] | 10.3
ATAAAAATAAAATGGACACACATATATACATATTTG [CACACA_site3277] | 9.68
TAAACATACCTATACACACACACACGCACACGCACA [CACACA_site6372] | 10.3
TATACATACATACATACACACACACCGATATATACA [CACACA_site8184] | 10.2
AAGTAAAAAAATAGCACACACACAAAAACACAGACA [CACACA_site4839] | 10.2
CAAAAGGATAGGCACACACACACACCGATATATATA [CACACA_site8685] | 10.2
CAAAAGGATATGCACACACACACACGGATATTTATA [CACACA_site7099] | 10.2
CAGTTGGAAGGAAAGTGTACATAAAAAAAAATATAA [XGTACX_site8784] | 9.09
ATAATATAAACATACACACACACATATATATATATA [CACACA_site5591] | 10
TATAAATATTTATACACACACATATATTTATATATC [CACACA_site6366] | 9.82
AAAAAAAAAAGACACACACACAAAAAAAGATATATA [CACACA_site6645] | 10.2
AAAAAAAAATTGTGTACACATAATTATATCATATGT [CACACA_site4500] | 9.3
AGAAATACAAAATAAATATAAGAAACAAAATATTTA [CACACA_negctrl_site780] | 9.42
AAAAAAAAAAAATATATATATATATATATATATATA [CACACA_negctrl_site1606] | 9.3
TGCAAAAAATTCCACACACACACACCCATATAAATA [CACACA_site1230] | 10
CCTAAATAAATGGACACACACATATATATATATATA [CACACA_site1439] | 9.49
TATATATTGCCCTTCACACACACACCGATATATATA [CACACA_site5390] | 10.2
AGTTAATGAATAGGCACACATATATCTGTATAAATA [CACACA_site4448] | 9.47
TTTTGTTTTTGTAGAGTGCATAAAGAAGATATGTAT | 9.1
TAATTTTTTTAAGAGAGTACATGACTCAACAGTTTA [XGTACX_site3103] | 8.76
AAAAAACAGACATACACACACACACGGATATTTATA [CACACA_site7570] | 10.3
GTTATAGAAGCATTCACACACACACCCACATACACA [CACACA_site1465] | 10.1
GGAATAATATAAAACACACACATAAATATAAATATA [CACACA_site3376] | 9.9
AATATATATAAATATTGTACAAAAATATATATATAT [XGTACX_site2910] | 9.26
